EBI2 block – blocks human EBI2 receptor beta-arrestin signaling | P32249 | EBI2 beta-arrestin recruitment, luminescence, 7a,25-OHC stimulated | inhibition, % at 5 µM | 0.81% of 360,000 active | AID 651636; in the data active = inhibition above about 38%;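 note: enzyme fragment complementation signal reports receptor beta-arrestin coupling in cells; 0% = agonist plus DMSO wells and 100% = wells without agonist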
SENP6 block – SENP6 protease inhibition. Q9GZR1. Recombinant SENP6 catalytic domain, aminoluciferin luminescence. inhibition, % at 10 µM. 1.8% of 330,000 active. AID 2599;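 active = inhibition above about 50% at the single tested dose, limit read from the data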;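 note: plate controls were DMSO wells with enzyme for no effect and DMSO wells lacking enzyme for full effect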
SENP7 inh – inhibitors of human SENP7 protease. recombinant SENP7, Z-RLRGG-aminoluciferin luminescence, 40 min. Q9BQF6. 1.5% of 330,000 active. inhibition, % at 5 µM;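 active = inhibition above about 50% at the single test dose, limit read from the data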;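 note: plate controls were DMSO with enzyme for no effect and no enzyme buffer wells for full effect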
AHR activator – activators of human aryl hydrocarbon receptor. 2.5% of 320,000 active. AHR-responsive luciferase reporter cells, luminescence. activation, % at 5 µM. P35869; in the data active = activation above about 47%;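 note: 0% = vehicle wells and 100% = reference agonist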
SENP8 block-1 – blocks human SENP8 cleavage of Nedd8 substrate. recombinant SENP8, Nedd8 substrate fluorescence. 0.64% of 360,000 active. AID 602440. inhibition, % at 20 µM; in the data active = inhibition mostly above about 40%, no sharp cut-off; inactive = mostly below about 27%
SENP8 block-2 – blocks the human protease SENP8 | 1.2% of 330,000 active | AID 2540 | inhibition, % at 10 µM | Q96LD8 | purified SENP8, Z-RLRGG-aminoluciferin cleavage, luminescence; in the data active = inhibition above about 50%
AHR act confirm – human AHR activation, confirmation; shares compounds with AHR activator; human cells, AHR-responsive luciferase reporter, luminescence; activation, % at 9 µM; 87% of 2,300 active; AID 2845; in the data active = activation above about 49%;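 note: HepG2 hepatoma cells carrying a DRE-driven firefly luciferase reporter; 0% = vehicle wells and 100% = reference agonist wells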
PXR act counter – PXR activation, counter-screen for AHR activators; shares compounds with AHR activator; cell-based PXR reporter, luciferase luminescence; activation, % at 11.6 µM; 88% of 2,300 active; AID 434939; in the data active = activation above about 11%;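 note: human hepatoma DPX-2 cells expressing full-length human PXR; 0% = DMSO and 100% = reference agonist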
Target sequence (O75469 whole entry, looked up): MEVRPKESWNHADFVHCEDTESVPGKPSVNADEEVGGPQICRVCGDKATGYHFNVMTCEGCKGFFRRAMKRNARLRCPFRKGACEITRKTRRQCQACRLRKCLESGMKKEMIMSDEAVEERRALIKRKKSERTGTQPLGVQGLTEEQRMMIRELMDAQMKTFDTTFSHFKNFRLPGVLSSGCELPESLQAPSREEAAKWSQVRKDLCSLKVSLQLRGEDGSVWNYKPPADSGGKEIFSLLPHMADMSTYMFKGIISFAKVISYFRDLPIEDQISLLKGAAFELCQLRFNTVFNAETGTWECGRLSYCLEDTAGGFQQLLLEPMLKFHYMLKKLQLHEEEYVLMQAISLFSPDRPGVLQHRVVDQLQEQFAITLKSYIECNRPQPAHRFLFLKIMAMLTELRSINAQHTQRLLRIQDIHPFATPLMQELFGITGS
SENP8 conf-1 – confirmation of human SENP8 protease inhibitors; shares compounds with SENP7 inh; Recombinant SENP8, Z-RLRGG-aminoluciferin luminescence, 60 min; inhibition, % at 12.5 µM; 40% of 6,200 active; AID 488912;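 active = mean inhibition across replicates above about 50%, limit read from the data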
SENP6 conf – human SENP6 inhibition, confirmed; shares compounds with SENP7 inh; recombinant SENP6, Z-RLRGG-aminoluciferin luminescence; inhibition, % at 12.5 µM; 58% of 6,200 active; AID 488915
SENP7 conf – human SENP7 inhibition, confirmed | shares compounds with SENP7 inh | recombinant SENP7, Z-RLRGG-aminoluciferin luminescence, 40 min | inhibition, % at 12.5 µM | 69% of 6,200 active
Casp3 SENP sel – inhibits human caspase-3 in SENP selectivity test; purified caspase-3, Z-DEVD-aminoluciferin luminescence, 60 min; 60% of 6,200 active; inhibition, % at 12.5 µM; shares compounds with SENP7 inh;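 active = mean inhibition above about 50%, limit read from the data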;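 note: plate controls were enzyme with DMSO for no effect and wells without caspase-3 for full effect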
Target sequence (P42574 28-227 limits assumed): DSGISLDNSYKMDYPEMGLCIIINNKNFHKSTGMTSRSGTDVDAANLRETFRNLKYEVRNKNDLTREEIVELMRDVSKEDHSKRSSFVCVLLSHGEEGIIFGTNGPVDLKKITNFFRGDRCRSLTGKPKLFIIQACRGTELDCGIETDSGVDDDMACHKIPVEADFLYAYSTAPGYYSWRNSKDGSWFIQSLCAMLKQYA
Luc interf – interferes with luciferase luminescence in SENP counter-screen; 39% of 6,200 active; inhibition, % at 12.5 µM; AID 488919; Pre-incubated SENP8/Z-RLRGG-aminoluciferin, luciferase luminescence interference; shares compounds with SENP7 inh;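 active = mean inhibition above about 50% when retested at one dose, limit read from the data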;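 note: plate controls were DMSO wells with completed reaction for no effect and substrate without enzyme for full effect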
SENP8 conf-2 – confirmation of human SENP8 protease inhibitors | shares compounds with SENP8 block-1 | purified SENP8, Nedd8-AMC/pro-Nedd8 cleavage fluorescence, 30 min | inhibition, % at 25 µM | 15% of 1,400 active; in the data active = inhibition mostly above about 39%, no sharp cut-off; inactive = mostly below about 34%
EBI2 conf – confirmation of human EBI2 receptor antagonists | shares compounds with EBI2 block | EBI2 beta-arrestin luminescence, 7a,25-OHC antagonism | inhibition, % at 5 µM | 29% of 2,400 active;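 active = inhibition of at least 50%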
EBI2 agonist – counter-screen for EBI2 antagonists: EBI2 agonist activity; shares compounds with EBI2 block; EBI2-expressing cells, agonist mode, luminescence, 60 min; 0% vehicle, 100% 7α,25-dihydroxycholesterol control; activation, % at 5 µM; 2,400 tested, under 10 active; AID 652000;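 active = activation of at least 50%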
bGal cs – inhibits E. coli beta-galactosidase, counter-screen for EBI2 antagonists | shares compounds with EBI2 block | purified beta-galactosidase, luminescent Galacton Star, 15 min | inhibition, % at 5 µM | 1% of 2,400 active | AID 652176;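 active = replicate-average signal at least 3 plate SD below neutral wells, shown as high inhibition, flagging enzyme-inhibiting false positives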;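 note: 0% = DMSO wells with enzyme and 100% = wells lacking enzyme; higher means stronger loss of beta-gal luminescence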
Starred values were filed as active, the others as inactive; . = not tested or not shown. Most compounds without a hit are left out; they make up all but 5% or so of the library.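 Rule for the calls, unless noted: active = mean inhibition above about 50% in the one-dose retest (limit read from the data); inactive = the rest.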

SMILES | EBI2 block | SENP6 block | SENP7 inh | AHR activator | SENP8 block-1 | SENP8 block-2 | AHR act confirm | PXR act counter | EBI2 conf | EBI2 agonist | bGal cs | others
C(=C\c1nc(N2CCCC2)c2ccccc2n1)/c1ccccc1 | 41* | 1 | 8 | 162* | -159 | -2 | 145* | 45* | 59* | -1 | -7
O=C(/C=C/c1ccccc1)N1CCN(CCN2C(=O)c3cccc4cccc(c34)C2=O)CC1 | 92* | -21 | 3 | 102* | -4 | -1 | 83* | 51* | 84* | -1 | 5
O=C1CCN(Cc2ccccc2)C=C1c1ccc(C(F)(F)F)cc1 | 69* | 15 | -5 | 108* | -12 | -6 | 102* | 119* | 48 | -1 | -15
CC1(c2ccc3noc(-c4ccccc4)c3c2)OCCO1 | 17 | 5 | 5 | 24 | -20 | 3 | . | . | . | . | .
Cc1cc(C)n(-c2nnc(NC34CC5CC(CC(C5)C3)C4)nn2)n1 | -9 | -29 | -5 | 10 | 11 | -12 | . | . | . | . | .
O=C(Nc1ccc(Cl)cc1F)c1ccc2c(c1)C(=O)N(Cc1ccncc1)C2=O | 51* | 11 | 4 | 99* | -2 | 4 | 94* | 11* | 29 | 2 | 5
CN1C2C=C3C(C#N)=C(N)C(C#N)(C#N)C(c4ccc(Br)cc4)C3C1CC2 (configuration not stated) | 51* | 5 | -4 | 110* | -110 | 1 | 79* | 107* | 59* | 1 | 4
COc1ccc(/C=C/C(=O)c2cc3c(cc2N)OCO3)cc1 | 63* | 95* | 96* | 96* | 0 | 96* | 128* | 26* | 48 | 0 | 10
CC1CCCN(CC(O)CN2CCN(CC(O)CN3CCCC(C)C3)C(C)C2)C1 (configuration not stated) | 1 | . | . | . | 23 | . | . | . | . | . | .
COc1ccc(-c2ccc(C(=O)Nc3ccc(NC(C)=O)cc3)c3occc23)c(C)c1 | -40 | . | . | . | -35 | . | . | . | . | . | .
Cc1ccn(CC(=O)N2CCCC(N3CCN(c4ccc(F)cc4)CC3)C2)n1 (configuration not stated) | -10 | -9 | -6 | . | 10 | 13 | . | . | . | . | .
O=C1CCN(Cc2ccccc2)C=C1c1ccc2ccccc2c1 | 90* | 6 | -4 | 83* | -16 | -6 | 108* | 40* | 65* | 0 | -13
CC(=O)N(Cc1ccco1)c1nc(C(=O)Nc2ccc(Cl)cc2)c(C)s1 | 61* | 7 | -4 | 90* | -4 | 0 | 66* | 63* | 17 | 1 | 7
CC1(OC(=O)C2CCCC2)C(=O)C=C2C=C3CCCCN3C=C2C1=O (configuration not stated) | -14 | 6 | -2 | -2 | 57* | -11 | . | . | . | . | . | SENP8 conf-2=60*
CC(C)CC(=O)Nc1cccc(C(C)O)c1 (configuration not stated) | . | -26 | -8 | 6 | . | -6 | . | . | . | . | .
Cn1nc(-c2ccccc2)cc1NC(=O)c1cccs1 | -4 | -10 | -6 | 2 | 14 | 3 | . | . | . | . | .
COc1ccc(-c2csc(C(C)(O)c3ccc(F)c(F)c3)n2)cn1 (configuration not stated) | 9 | . | . | . | 12 | . | . | . | . | . | .
O=C(Nc1cccc2ncccc12)c1cccc(Br)c1 | 3 | 4 | -2 | . | 17 | -4 | . | . | . | . | .
CCOc1ccc(NC(=S)N(CCc2c(C)[nH]c3ccc(C)cc23)Cc2ccco2)cc1 | 40* | -12 | 3 | 86* | -7 | 12 | 67* | 91* | 29 | 0 | 3
c1ccc(-c2n[nH]c(-c3ccccn3)n2)cc1 | -11 | 61* | 64* | 90* | 41* | 32 | 81* | 24* | . | . | . | SENP8 conf-1=51*;SENP6 conf=51*;SENP7 conf=86*;Casp3 SENP sel=83*;Luc interf=64*;SENP8 conf-2=11
COc1cccc(CNC(=O)CCC2CCCN(C(=O)c3cccnc3SC)C2)c1 (configuration not stated) | 1 | 18 | 2 | 0 | 8 | -2 | . | . | . | . | .
CCc1ccc2oc(-c3cc(N=Cc4cccc(OC)c4O)ccc3O)nc2c1 | . | 86* | 89* | 125* | . | 92* | 113* | 9 | . | . | . | SENP8 conf-1=84*;SENP6 conf=84*;SENP7 conf=87*;Casp3 SENP sel=76*;Luc interf=28
O=C(Nc1ccc(C(=O)N2CCOCC2)cc1)c1cc(-c2cccnc2)nc2ccc(Cl)cc12 | -15 | -8 | -5 | 5 | 12 | -1 | . | . | . | . | .
O=C(N/N=C/c1c[nH]c2ccc(Br)cc12)c1ccc2c(c1)OCO2 | 5 | -11 | 5 | 18 | -80 | 6 | . | . | . | . | .
NNC(=O)c1oc2nc(-c3ccccc3)cc(-c3ccccc3)c2c1N | 19 | -8 | 1 | 30 | -295 | -5 | . | . | . | . | .
O=C(Nc1cccc(Cl)c1)c1ccc(NCC2CCCO2)c([N+](=O)[O-])c1 (configuration not stated) | -3 | -11 | -7 | 91* | 44* | 5 | 6 | 30* | . | . | . | SENP8 conf-2=13

Assay outcomes: PubChem, several laboratories
